# Measured potencies and affinities stand elsewhere. A number with no mark means an inactive call.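 How the source made its calls: active means fitted half-maximal dose no more than twice the top valid tested dose, for compounds that lower signal; inconclusive means fit invalid, or curve flat with activity between -70 and -30; inactive means potency past limit, curve flat within ±30, or signal increasing.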
# Target: NAD-dependent protein deacylase sirtuin-5, mitochondrial (Homo sapiens) (UniProt Q9NXA8)
# Sequence (Q9NXA8 whole entry, looked up): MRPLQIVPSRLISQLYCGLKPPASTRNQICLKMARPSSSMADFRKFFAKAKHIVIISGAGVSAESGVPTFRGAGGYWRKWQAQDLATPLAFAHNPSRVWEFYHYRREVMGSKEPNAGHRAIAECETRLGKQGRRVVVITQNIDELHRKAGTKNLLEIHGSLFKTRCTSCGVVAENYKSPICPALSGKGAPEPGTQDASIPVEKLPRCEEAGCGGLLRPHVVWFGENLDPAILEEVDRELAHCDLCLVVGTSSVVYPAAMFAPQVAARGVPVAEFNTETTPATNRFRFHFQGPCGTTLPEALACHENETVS
# Test: SIRT5 deacylase inhibitors, dose response, biochemical, fluorescence imaging, cherry-pick, set 6 (AID 720597);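 further: lower AMC signal can also come from blocking the trypsin step; 0% = median of neutral control wells and -100% = median of positive control wells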
# Conditions: Purified SirT5, succinyl-peptide-AMC/trypsin fluorescence; series mostly up to 15 µM; activity change, negative = inhibition: at the top concentration
row,Structure (SMILES),"activity change, negative = inhibition [%]"
1,CCOC(=O)N(C)C[C@@H]1OCc2ccccc2-c2ccccc2C(=O)N([C@@H](C)CO)C[C@H]1C,12.9
2,O=C(C[C@@H]1CC[C@@H](NC(=O)Nc2cccc(F)c2)[C@H](CO)O1)NCC1CC1,1.72
3,COc1ccc(NC(=O)N(C)C[C@H]2Oc3cc(C#CCC(C)C)ccc3S(=O)(=O)N([C@@H](C)CO)C[C@@H]2C)cc1,29
4,C[C@@H]1CN([C@@H](C)CO)S(=O)(=O)c2ccc(C#C[C@@H](C)O)cc2O[C@H]1CN(C)Cc1ccc(-c2ccccc2)cc1,1.09
5,COc1ccc(CN(C)C[C@@H]2Oc3ccc(NC(=O)Nc4ccc(OC)cc4)cc3C(=O)N([C@@H](C)CO)C[C@H]2C)cc1,-0.857
6,C[C@@H]1CN([C@H](C)CO)S(=O)(=O)c2ccc(/C=C/c3ccccc3)cc2O[C@@H]1CN(C)Cc1ccccc1,5.76
7,C[C@@H]1CN([C@H](C)CO)C(=O)c2cc(NS(=O)(=O)c3ccc(Cl)cc3)ccc2O[C@H]1CN(C)Cc1ccc2c(c1)OCO2,16.1
8,COc1ccccc1C#Cc1ccc([C@H]2[C@@H](CO)N3CCCCN(C(=O)C4CCCC4)C[C@@H]23)cc1,1.76
9,O=C(C[C@@H]1C[C@H]2c3cc(NC(=O)C4CCC4)ccc3O[C@H]2[C@H](CO)O1)NCc1ccc(-c2ccccc2)cc1,-5.14
10,C[C@H](CO)N1C[C@H](C)[C@H](CN(C)S(=O)(=O)c2ccc(Cl)cc2)OCCCC[C@H](C)Oc2ccc(NC(=O)Nc3ccc4c(c3)OCO4)cc2C1=O,-12.6
11,CCCC(=O)Nc1ccc2c(c1)OC[C@H](C)N(Cc1ccccc1)C[C@H](C)[C@@H](OC)CN(C)C2=O,-21.2
